High-throughput results (PubChem BioAssay)
The list is a sample of the results.
aSyn 5UTR act: Activators via SNCA 5'UTR binding, MLPCN. alpha-synuclein 5'UTR reporter, activators screen. activity score, % (tested at 7.5 µM), hits read low. actives 7.1% (n = 300,000). AID 1814, 2009; in the data active = activity score below about -60%
* hit, by the source's call.

SMILES	aSyn 5UTR act
CCC(CO)Nc1ncnc2c1cnn2-c1ccc(OC)cc1 (centres undefined)	-75*
Cn1c(SCC(=O)Nc2ccccc2F)nnc1-c1cccs1	-78*
CC(=O)Nc1ccc(Nc2ncnc3c2cnn3-c2cccc(C)c2)cc1	-159*
O=C(Nc1cccc(-c2nc3ccccc3s2)c1)c1cc(-n2cnnc2)ccc1Cl	-85*
Brc1ccc(-c2cn3nc4c(nc3n2)CCCC4)cc1	93
Cc1ccccc1/C=N\NC(=O)c1ccccc1-n1cccc1	-65*
CC(C)C(=O)N1CCN(c2ccc(NC(=O)c3ccc4c(c3)OCCO4)cc2Cl)CC1	-109*
CN1CCN(c2ccc(NC(=O)c3ccc(-c4cccc([N+](=O)[O-])c4)o3)cc2)CC1	-208*
S=C(c1ccc(-c2ccc(Br)cc2)o1)N1CCCCC1	-201*
Cc1cc(C(=O)N/N=C/c2ccc([N+](=O)[O-])s2)n[nH]1	79
Cc1ccc(NC(=O)C(=O)Nc2ccccn2)cc1	71
O=C(COC(=O)c1ccccc1Cc1ccccc1)Nc1ccc(SC(F)F)cc1	-109*
O=C(CCCN1C(=O)S/C(=C\c2ccccc2)C1=O)NNC(=O)c1ccccc1O	83
Nc1nc(CSc2ccccc2)nc(N2CCCCC2)n1	-129*
O=C1c2ccccc2CN1CCSC(=S)N1CCSCC1	-109*
COc1ccc(-c2ccc(-c3nnc(-c4ccncc4)o3)cc2)cc1	-115*
CCCn1cnc2c(sc3nc4c(cc32)CSC(C)(C)C4)c1=O	-105*
C=C(C)c1sc(-c2ccc(Cl)cc2)nc1C	-223*
Cc1ccnc(NC(=O)COc2ccc3c(c2)CCC3)c1	-90*
COc1ccc2nc3oc(C(=O)N4CCCCC4)cc3cc2c1	-192*
CN(C)c1ccc(NC(=O)CCCc2ccccc2)cc1	-120*
COc1ccc(CCN(C)C(=O)CCc2nnc(-c3ccccc3)o2)cc1OC	-86*
Cc1cc(NC(=O)c2cccc(Cl)c2)n[nH]1	-71*
O=C(Nc1cccnc1)c1ccc(-c2ccccc2)cc1	-163*
CC(C)(C)c1ccc(C(=O)Nc2ncn[nH]2)cc1	-134*
SMILES	aSyn 5UTR act
S=c1[nH]nc(-c2ccc(Cl)cc2Cl)n1-c1ccccc1	-199*
Cn1ccsc1=NC(=O)c1ccc(OC(F)(F)F)cc1	-77*
COc1ccc(N2CCN(C(=O)c3ccc4nc(N5CCCCC5)sc4c3)CC2)cc1	-192*
c1ccc(-c2cc3nccc(-c4ccccn4)n3n2)cc1	-196*
CCS(=O)(=O)N1Cc2ccccc2CC1C(=O)Nc1ccc(F)c(F)c1 (centres undefined)	-88*
Cc1ccc(SC[C@H](c2ccccc2)N2CCN(C)CCC2=O)cc1	-138*
Cc1cc(C)c(C)c(OCC(=O)O/N=C(\N)c2ccccn2)c1	-110*
Nn1c(SCc2ccc(F)cc2)nnc1-c1ccccn1	-68*
CC1CCCN(C(=O)Cn2nnc(-c3ccccc3F)n2)C1 (centres undefined)	-103*
CCOC(=O)c1cc2c(nc1NC(=S)NCc1ccccc1)CCCC2	-107*
FCCCOc1ccc(/C=N/OCc2c(Cl)cccc2Cl)cc1	-94*
Cc1ccc(C)c(OCc2cc(C(=O)N3CCOCC3)no2)c1	-97*
c1ccc(-n2ncc3c(NCc4ccccn4)ncnc32)cc1	-69*
CN(C)c1ccc(N=Cc2nc(-c3ccccc3)oc2OC(=O)c2cccc(Br)c2)cc1	-166*
Oc1ccc(C=Nc2ccccc2-c2nc3ccccc3[nH]2)cc1	-142*
CCc1ccc(OCC(=O)NC2CCCCC2)c(Br)c1	-120*
Cc1ccc2nc(NC(=O)CSc3nc4ccccc4o3)sc2c1	-143*
COc1ccc(-c2nnc(N(C)C(=O)c3cccnc3)s2)cc1	-108*
Cc1nnc(SCc2ccc3c(c2)OCO3)s1	-72*
COc1ccc(CCn2c(=N)c(C(=O)NCC3CCCO3)cc3c(=O)n4cccc(C)c4nc32)cc1 (centres undefined)	-116*
COc1ccc(NCc2nc3ccccc3n2CCOc2ccc(C)cc2)cc1	-114*
O=C(NNc1nc(-c2ccccc2)cs1)c1ccc(F)cc1	76
O=C(CSc1ccc(-c2ccc(-n3cccn3)cc2)nn1)Nc1ccccc1F	-141*
O=C(Cc1ccccc1[N+](=O)[O-])NCc1ccc(Cl)cc1	-94*
N=c1c2c(n(Cc3ccc(Br)cc3)c3c1CCC3)CCCC2	60
SMILES	aSyn 5UTR act
Cc1cc(/C=C(\C#N)C(=O)NCc2ccco2)c(C)[nH]1	-64*
N#C/C(=C\c1ccccn1)c1nc2ccccc2s1	-74*
COc1ccc(C(=O)NNC2=Nc3cccc4cccc2c34)cc1	58
CC(=O)N1CCC(=NNc2nc3ccccc3s2)CC1	-215*
CCc1ccc(C(=O)COC(=O)c2ccc(-c3nnc(-c4ccccc4)o3)cc2)cc1	-161*
O=C(Nc1ccc2[nH]ccc2c1)c1cccs1	-105*
CCc1sc(C(=O)Nc2nc(C)cs2)cc1C	-82*
c1ccc(-c2cccc(-c3ccccn3)n2)nc1	77
CCOc1cccc(C(=O)NC(=S)Nc2cccnc2)c1	-142*
